Results from PubChem BioAssay AID748 (Sanford-Burnham Center for Chemical Genomics, 2007).
Among all 96,000 compounds or so, about 100 (0.1%) were called active.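 How the source made its calls: active means displacement above 50% at 20 µM plus a fluorescence interference ratio under 1.5; inactive means the rest.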 The full list was thinned out, with actives kept by preference. Results with a measured potency or affinity are listed apart.

Molecular target: Bcl-2-like protein 10 (Homo sapiens) (UniProt Q9HD36)
Assay: Bcl-B/TR3 peptide binding disruption – biochemical, fluorescence polarization, FITC-TR3 peptide, selectivity assay for Bfl-1 inhibitor project, primary screen (AID 748);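 further: plate controls were wells without compound for no effect and wells lacking Bcl-B protein for full effect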
Settings: FP displacement of FITC-TR3 peptide from Bcl-B; at 20 µM; active compounds read high

displacement, inactive:
CCN1CCN(c2cc(C)c3cc(NC(=O)c4cccnc4Cl)ccc3n2)CC1 25.4%
Cn1nnnc1SCCNCc1ccccc1F 1.2%
Cc1nn(-c2ccccn2)c2c1-c1nc(N)ncc1CC2 6%
CCn1c(SCc2ccc(C#N)cc2)nnc1-c1cccc(Cl)c1 -1.6%
CC(=O)Nc1ccc(NC(=O)Cn2cc3c(n2)CCCC3)cc1 -10.4%
Cc1ccc(NC(=O)CN2CC(C)SC2=NC2CCCCC2)cc1 (centres undefined) -0.9%
O=C(Nc1ccc2nn(-c3ccccc3)nc2c1)c1ccc2c(c1)OCO2 -30.3%
COC(=O)c1cc(C(=O)OC)n(Cc2ccc(F)cc2)n1 -10.3%
CC1Cc2ccccc2N1C(=O)CSc1nc2cc3c(cc2cc1C#N)OCO3 (centres undefined) 3.7%
Cc1ccc(Cl)cc1N1CCN(C(=O)c2cn(C)c(=O)c3c2c2ccccc2n3C)CC1 -4.3%
CCOC(=O)CNC(=O)c1c2c(nc3ccccc13)CCCC2 7.2%
CC1(C)Cc2nc3nc(SCC(=O)NCc4ccccc4)n(-c4ccccc4)c(=O)c3cc2CO1 -3.5%
COc1ccc(OCC(=O)Nc2cccc3cccnc23)cc1 -0.2%
COc1cc(C2N(c3ccccn3)C(=O)C3CCCN32)cc(OC)c1OC (centres undefined) 6.8%
COc1ccc(/C=N/NC(=O)COc2ccccc2-c2ccccc2)cc1 -6.4%
CC(C)CC(C(=O)Nn1cnnc1)N1C(=O)c2ccccc2C1=O (centres undefined) -8.4%
COCCCn1c2nc3ccccc3nc2c2c(=O)n(Cc3ccc(Cl)cc3)cnc21 -3.8%
CC(=O)Nc1ccc(S(=O)(=O)n2nc(-c3ccc(C)cc3)nc2N)cc1 -2.3%
Cc1cc(=S)cc(C)n1CCCn1ccnc1 -6.1%
CC(C)CC(=O)Nc1cccc(-c2nc3ccccc3o2)c1 5.6%
Cc1ccc(S(=O)(=O)CCC(=O)OCC(=O)Nc2ncc(Cl)cc2Cl)cc1 24.5%
O=c1c2cc(N3CCOCC3)ccc2[nH]c(=S)n1CCCN1CCCCC1 10.5%
O=C(O)CN(c1ccc(F)cc1)S(=O)(=O)c1ccc2c(c1)OCCO2 -1.7%
Cc1ccc(C(=O)CSc2cc(C)nc(SCC(=O)c3ccccc3)n2)cc1 -6.6%
Cc1cc(C)cc(OCC(=O)Nc2ccc(N3CCCC3)cc2)c1 17.3%
COc1ccc(Cl)cc1C(=O)Nc1ccc(S(=O)(=O)N2CCCC2)cc1 -12.1%
CCS(=O)(=O)C(=C1NCCO1)S(=O)(=O)CC 1.6%
COc1ccc2c(c1)c(=O)oc1cc(OCC(=O)NC3CC3)ccc12 -27.3%
CCCCC(=O)NC1=NC(=O)C(C)(C)S1 -8%
